Reference: PubChem BioAssay (EPA / NIEHS)
Records with an inconclusive call do not appear. The source made the active and inactive calls. How the source made its calls: active means hit-call score of the fitted dose curve at least 0.9, where 1 is the maximum; inconclusive means response in the unintended direction; inactive means score below 0.9.

What was measured:
[1] = Tanguay_ZF_120hpf_BRAI_legacy: (Legacy) Oregon State University Tanguay Lab 120 Hour Post-fertilization zebrafish Assay for Brain Malformation (AID 2283641)
In short: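 Brain malformation in Tropical 5D zebrafish was recorded as a binary endpoint after static compound exposure from early development to 120 hpf at 28C. Activity was analysed against DMSO as negative control.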

[2] = Tanguay_ZF_120hpf_SOMI_legacy: (Legacy) Oregon State University Tanguay Lab 120 Hour Post-fertilization zebrafish Assay for Somite Malformation (AID 2283647)
In short: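 5D WT zebrafish; chorion removed 4 hpf; 1 embryo/well from 6 hpf; static exposure to 120 hpf, 28C, 0.64% DMSO final. Endpoint: somite malformation, binary, brightfield. Mortality excluded.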

[3] = Tanguay_ZF_120hpf_PFIN_legacy: (Legacy) Oregon State University Tanguay Lab 120 Hour Post-fertilization zebrafish Assay for Pectoral Fin Malformation (AID 2283648);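 further: each larva judged yes or no for fin defect by brightfield with dead larvae skipped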
In short: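 Tropical 5D wild-type embryos, dechorionated with pronase at 4 hpf, were placed singly in wells at 6 hpf and statically exposed until 120 hpf at 28C, sealed and dark, with 0.64% (vol/vol) final DMSO; pectoral fin malformation scored present/absent.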

[4] = Tanguay_ZF_120hpf_CFIN_legacy: (Legacy) Oregon State University Tanguay Lab 120 Hour Post-fertilization zebrafish Assay for Caudal Fin Malformation (AID 2283649)
In short: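 Embryos were collected from Tropical 5D wild-type adults and dechorionated at 4 hpf. At 6 hpf each was exposed, one per well, at 0.64% DMSO and 28C. At 120 hpf fin morphology was scored; dead embryos were excluded.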

[5] = Tanguay_ZF_120hpf_CIRC_legacy: (Legacy) Oregon State University Tanguay Lab 120 Hour Post-fertilization zebrafish Assay for Circulatory Malformation (AID 2283651)
In short: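 Tropical 5D wild-type embryos, dechorionated with pronase at 4 hpf, were placed singly in wells at 6 hpf and exposed statically at 28C to 120 hpf (0.64% DMSO final). Circulatory malformation was scored present/absent by brightfield microscopy.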

[6] = Tanguay_ZF_120hpf_SWIM_legacy: (Legacy) Oregon State University Tanguay Lab 120 Hour Post-fertilization zebrafish Assay for Swim Bladder Malformation (AID 2283654);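 further: swim bladder malformation in each larva scored yes or no under brightfield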
In short: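 Dechorionated Tropical 5D wild-type embryos, placed singly from 6 hpf, were statically exposed at 28C to 120 hpf with 0.64% DMSO final; swim bladder malformation was scored present/absent by brightfield microscopy, gain of signal relative to DMSO controls.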

Measured: outcome

CCCCCCC(=O)O
inactive: all assays above

CN1CCC[C@H]1c1cccnc1
not listed: [5]
inactive: all other assays above

CCN(CC)CCNc1ccc(CNC=O)c2sc3ccc(OC)cc3c(=O)c12
not listed: [3]
inactive: all other assays above

CCCCCCCCC(=O)O
inactive: all assays above
